Values joined by “and” are separate entries in the source; they are usually repeats but may differ in a detail not shown here. Identical values can stand only once. ± gives the standard deviation of the averaged measurements. The full ranking holds about 1,600 compounds; the median of “mitochondrial oxygen consumption rate normalised to cell number, Z score over the library” is about 0.065, and the lowest 2% start at about -2.2. Only a selection was taken, and the lowest values are over-represented in it overall.
The compounds below were run on FaDu (assay: mitochondrial oxygen consumption rate normalised to cell number, Z score over the library; higher = higher oxygen consumption (negative = OCR reduction)). Conditions: treatment time 24 h; assay medium: 5 mM galactose, 5 mM pyruvate, 4 mM glutamine; 10 µM.
Procedure: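 Primary screen: FaDu cells were incubated 24 h with Pharmakon 1600 / TDI oncology set compounds at 2 or 10 uM. Mitochondrial-specific OCR (basal minus 2 uM antimycin A) was measured on a Seahorse XF96 in assay medium with 5 mM galactose, 5 mM pyruvate and 4 mM glutamine, then corrected for Hoechst cell number and expressed as a Z score […]. Compounds that cut cell number by >66% were excluded. Two repeats.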

Structure (SMILES)	mitochondrial oxygen consumption rate normalised
Oc1ccc2ccccc2c1 [beta-NAPHTHOL]	0.778 ± 0.095
C/C=C(/C)C(=O)O[C@H]1[C@H](OC(C)=O)[C@@]2(CO)C(CC1(C)C)C1=CCC3[C@@]4(C)CCC(O[C@@H]5O[C@H](C(=O)O)[C@@H](O[C@@H]6O[C@H](CO)[C@@H](O)[C@H](O)[C@H]6O)[C@H](O)[C@H]5O[C@@H]5O[C@H](CO)[C@@H](O)[C@H](O)[C@H]5O)[C@](C)(CO)C4CC[C@@]3(C)[C@]1(C)C[C@H]2O.C/C=C(\C)C(=O)O[C@H]1[C@H](OC(C)=O)[C@@]2(CO)C(CC1(C)C)C1=CCC3[C@@]4(C)CCC(O[C@@H]5O[C@H](C(=O)O)[C@@H](O[C@@H]6O[C@H](CO)[C@@H](O)[C@H](O)[C@H]6O)[C@H](O)[C@H]5O[C@@H]5O[C@H](CO)[C@@H](O)[C@H](O)[C@H]5O)[C@](C)(CO)C4CC[C@@]3(C)[C@]1(C)C[C@H]2O (some centres undefined)	0.3 ± 0.096
N=C(NCCCCCCNC(=N)NC(=N)Nc1ccc(Cl)cc1)NC(=N)Nc1ccc(Cl)cc1	-3.36 ± 0.16
CC(C)NC(=N)NC(=N)Nc1ccc(Cl)cc1	-0.293 ± 0.099
N=C(N)NC(=N)NCCc1ccccc1	-1.85 ± 0.1
CN(C)c1cnccn1	0.284 ± 0.5
CC[C@H]1OC(=O)C[C@@H](O)[C@H](C)[C@@H](O[C@@H]2O[C@H](C)[C@@H](O)[C@H](N(C)C)[C@H]2O)[C@@H](CCN2C[C@H](C)C[C@H](C)C2)C[C@@H](C)C(=O)/C=C/C(C)=C/[C@@H]1CO[C@@H]1O[C@H](C)[C@@H](O)[C@@H](OC)[C@H]1OC	0.2667 ± 0.0014
CCCNC(C)C(=O)Nc1ccccc1C (centres undefined)	-0.507 ± 1.1
CC(C)[C@H](N)C(=O)OCC(CO)OCn1cnc2c(=O)nc(N)[nH]c21 (some centres undefined)	1.37 ± 0.77
N#Cc1ccc2[nH]cc(CCCCN3CCN(c4ccc5oc(C(N)=O)cc5c4)CC3)c2c1	-0.383 ± 0.58
CCN(CC)C(=O)N1CCN(C)CC1	1.02 ± 0.63
CCOCCOc1ccccc1C(N)=O	1.14 ± 0.52
Cc1c2oc3c(C)ccc(C(=O)N[C@@H]4C(=O)N[C@H](C(C)C)C(=O)N5CCC[C@H]5C(=O)N(C)CC(=O)N(C)[C@@H](C(C)C)C(=O)O[C@@H]4C)c3nc-2c(C(=O)N[C@@H]2C(=O)N[C@H](C(C)C)C(=O)N3CCC[C@H]3C(=O)N(C)CC(=O)N(C)[C@@H](C(C)C)C(=O)O[C@@H]2C)c(N)c1=O	-4.48 ± 0.4
CO[C@H]1C[C@H](O[C@@H]2/C(C)=C/C[C@@H]3C[C@@H](C[C@]4(CC[C@H](C)[C@@H](C5CCCCC5)O4)O3)OC(=O)[C@@H]3C=C(C)/C(=N/O)[C@H]4OC/C(=C\C=C\[C@@H]2C)[C@]43O)O[C@@H](C)[C@@H]1O	0.0124 ± 0.37
CN(C)CCc1c[nH]c2ccc(C[C@H]3COC(=O)N3)cc12	0.529 ± 0.45
CCC(=O)O[C@H](CC(=O)O)C[N+](C)(C)C	-0.676 ± 0.16
C[C@]12CCC(=O)C=C1CC[C@@H]1[C@@H]2[C@@H](O)C[C@@]2(C)[C@H]1CC[C@]2(O)C(=O)COP(=O)(O)O	1.06 ± 0.71
NCCc1cc[nH]n1	-0.155 ± 0.3
CCCCCCOC(=O)NC(=N)c1ccc(NCc2nc3cc(C(=O)N(CCC(=O)OCC)c4ccccn4)ccc3n2C)cc1	0.662 ± 0.54
Cc1ncc(COP(=O)([O-])[O-])c(CN(CCN(CC(=O)O)Cc2c(COP(=O)([O-])O)cnc(C)c2O)CC(=O)O)c1O.[Mn].[Na+].[Na+].[Na+]	0.342 ± 0.21
CCCOc1ccc2[nH]c(NC(=O)OC)nc2c1	0.108 ± 0.53
CCCCC(=O)O[C@]1(C(=O)CO)[C@@H](C)C[C@H]2[C@@H]3CCC4=CC(=O)C=C[C@]4(C)[C@@]3(F)[C@@H](O)C[C@@]21C	-0.0902 ± 0.67
O=C1CN2Cc3c(ccc(Cl)c3Cl)N=C2N1	1.01 ± 0.66
C[C@]12CC[C@@H]3c4ccc(O)cc4CC[C@H]3[C@@H]1C[C@@H](O)[C@@H]2O	-0.347 ± 0.41
C[C@]12CC[C@@H]3c4ccc(O)cc4CC[C@H]3[C@@H]1CC[C@@H]2O	-0.551 ± 0.072
C[C@]12CC[C@@H]3c4ccc(O)cc4C[C@@H](CCCCCCCCC[S+]([O-])CCCC(F)(F)C(F)(F)F)[C@H]3[C@@H]1CC[C@@H]2O (some centres undefined)	-2.25 ± 2.2
N=C(N)NS(=O)(=O)c1ccc(N)cc1	-0.417 ± 0.81

Structure (SMILES)	mitochondrial oxygen consumption rate normalised
O=C[C@H](O)[C@@H](O)[C@H](O)CO	-0.552 ± 0.11
Cc1cc(C(C)(C)CC(C)(C)C)ccc1OCCOCC[N+](C)(C)Cc1ccccc1	-5.95 ± 0.082
CC(C)(C)CC(C)(C)c1ccc(OCCOCC[N+](C)(C)Cc2ccccc2)cc1	-6.2 ± 0.063
CO[C@H]1C[C@@H]2CC[C@@H](C)[C@@](O)(O2)C(=O)C(=O)N2CCCC[C@H]2C(=O)O[C@H]([C@H](C)C[C@@H]2CC[C@@H](OCCO)[C@H](OC)C2)CC(=O)[C@H](C)/C=C(\C)[C@@H](O)[C@@H](OC)C(=O)[C@H](C)C[C@H](C)/C=C/C=C/C=C/1C	-1.07 ± 0.18
C(=C\c1ccccc1)/CN1CCN(C(c2ccccc2)c2ccccc2)CC1	-0.167 ± 0.011
COc1ccc2cc(CCC(C)=O)ccc2c1	0.808 ± 0.11
O=C(Nc1ccccc1)c1ccccc1O	-0.209 ± 0.021
CC1CCCC(C)N1 (centres undefined)	-0.441 ± 0.17
O=C(CCCCCCCC(=O)NCCO)NCCO	-0.567 ± 0.53
Cn1nnnc1SCC1=C(C(=O)O)N2C(=O)[C@@H](NC(=O)[C@H](O)c3ccccc3)[C@H]2SC1	0.376 ± 0.31
COCCCOc1ccnc(C[S+]([O-])c2nc3ccccc3[nH]2)c1C (centres undefined)	0.0779 ± 0.21
CCN(CC)CCOC(=O)C(Cc1cccc2ccccc12)CC1CCCO1 (centres undefined)	-0.531 ± 1.6
O=C(O)c1cc(O)c2c(c1)[C@H]([C@H]1c3cc(C(=O)O)cc(O)c3C(=O)c3c(O[C@@H]4O[C@H](CO)[C@@H](O)[C@H](O)[C@H]4O)cccc31)c1cccc(O[C@@H]3O[C@H](CO)[C@@H](O)[C@H](O)[C@H]3O)c1C2=O	0.905 ± 0.018
COc1cccc2c1C(=O)c1c(O)c3c(c(O)c1C2=O)C[C@@](O)(C(=O)CO)C[C@@H]3O[C@H]1C[C@H](N)[C@@H](O)[C@H](C)O1	-2.82 ± 0.22
CCCCC(=O)OCC(=O)[C@]1(O)Cc2c(O)c3c(c(O)c2[C@@H](O[C@H]2C[C@H](NC(=O)C(F)(F)F)[C@H](O)[C@H](C)O2)C1)C(=O)c1c(OC)cccc1C3=O [valrubicin]	-0.0886 ± 0.77
Cn1nnnc1SCC1=C(C(=O)O)N2C(=O)[C@@H](NC(=O)[C@H](OC=O)c3ccccc3)[C@H]2SC1	0.0513 ± 0.34
CC(C)NCC(O)COc1cccc2ccccc12 (racemic)	-0.291 ± 0.42
CC[n+]1c(-c2ccccc2)c2cc(N)ccc2c2ccc(N)cc21	-2.32 ± 0.27
COc1cc(NS(C)(=O)=O)ccc1Nc1c2ccccc2nc2ccccc12	-2.77 ± 0.43
CS(=O)(=O)Nc1ccc([N+](=O)[O-])cc1Oc1ccccc1	0.196 ± 0.72
CC(=O)Oc1c(C)c(C)c2c(c1C)CCC(C)(CCCC(C)CCCC(C)CCCC(C)C)O2 (stereo not drawn) [alpha-TOCHOPHERYL ACETATE]	-0.281 ± 0.21
O=C1c2ccccc2C(=O)C1c1ccc(Cl)cc1	0.0788 ± 0.46
CC(O)C(=O)[O-].[Na+] (centres undefined)	1.11 ± 0.92
CC(=O)Nc1ccc(S(=O)(=O)Nc2ccc([N+](=O)[O-])cc2)cc1	1.45 ± 0.4
NCCCS(=O)(=O)O	-0.855 ± 0.32
C#CCC(Cc1cnc2nc(N)nc(N)c2n1)c1ccc(C(=O)N[C@@H](CCC(=O)O)C(=O)O)cc1 (some centres undefined) [Pralatrexate]	0.0598 ± 0.75
Nc1ccc(S(=O)(=O)O)cc1.Nc1ccc(S(=O)(=O)O)cc1.[Zn]	1.04 ± 0.43

Structure (SMILES)	mitochondrial oxygen consumption rate normalised
C[C@@H]1O[C@@H](OC[C@H]2O[C@@H](Oc3c(-c4ccc(OCCO)c(OCCO)c4)oc4cc(OCCO)cc(O)c4c3=O)[C@H](O)[C@@H](O)[C@@H]2O)[C@H](O)[C@H](O)[C@H]1O	-0.575 ± 0.55
CC(C)CCC[C@@H](C)[C@H]1CC[C@H]2[C@@H]3CC=C4C[C@@H](O)CC[C@]4(C)[C@H]3CC[C@]12C	-0.87 ± 0.089
O=C(c1cccnc1)N1CCOCC1	-0.217 ± 0.94
COc1cc(NS(=O)(=O)c2ccc(N)cc2)ncn1	0.47 ± 0.61
NCC(O)CC(=O)O (centres undefined)	-0.332 ± 0.83
CN1C(=O)CC(C)(c2ccccc2)C1=O (centres undefined)	-0.314 ± 0.74
CCCCOc1ccc(CC(=O)NO)cc1	-0.625 ± 0.84
CCCCCCCCCc1ccc(OCCOCCOCCOCCOCCOCCOCCOCCOCCO)cc1	-3.66 ± 0.45
CCCCOc1ccc(OCCCN2CCOCC2)cc1	-0.434 ± 0.23
CC(=O)Oc1ccccc1C(=O)Nc1ncc([N+](=O)[O-])s1	-2.45 ± 0.1
CC(=O)Nc1ncc([N+](=O)[O-])s1	0.857 ± 0.27
CC(=O)Oc1ccccc1C(=O)O	0.27 ± 0.45
CN(C)[C@@H]1C(O)=C(C(N)=O)C(=O)[C@@]2(O)C(O)=C3C(=O)c4c(O)cccc4[C@@](C)(O)[C@H]3[C@H](O)[C@@H]12	0.305 ± 0.067
Cn1c(=O)c2[nH]c(Br)nc2n(C)c1=O	0.142 ± 0.29
O=C(CCBr)N1CCN(C(=O)CCBr)CC1	1.32 ± 1.1
O=C(CCBr)N1CCN(C(=O)CCBr)CC1 [Pipobroman]	-0.527 ± 1.4
CCC1(C)OC(=O)N(C)C1=O (centres undefined)	0.0479 ± 0.05
CN1C(C(=O)Nc2ccccn2)=C(O)c2sc(Cl)cc2S1(=O)=O	-0.183 ± 0.66
Oc1c(I)cc(I)c2cccnc12	0.968 ± 0.98
O=[N+]([O-])c1ccc(O)c2ncccc12	-2.21 ± 0.14
Oc1ccc(Cl)c2cccnc12	0.469 ± 0.61
CCCCCCCC/C=C\CCCCCCCC(=O)O.NCCO	-0.00915 ± 0.76
CC[C@H]1OC(=O)[C@H](C)[C@@H](O[C@H]2C[C@@](C)(OC)[C@@H](O)[C@H](C)O2)[C@H](C)[C@@H](O[C@@H]2O[C@H](C)C[C@H](N(C)C)[C@H]2O)[C@](C)(O)C[C@@H](C)[C@@H]2N[C@@H](COCCOC)O[C@H]([C@H]2C)[C@]1(C)O	-0.149 ± 0.29
CCc1c2c(nc3ccc(OC(=O)N4CCC(N5CCCCC5)CC4)cc13)-c1cc3c(c(=O)n1C2)COC(=O)[C@]3(O)CC	-1.11 and -2.18
CC[C@@]1(O)C(=O)OCc2c1cc1n(c2=O)Cc2cc3c(CN(C)C)c(O)ccc3nc2-1	-4.46 ± 0.19
